A selection: hits, their analogues and other compounds. The true share with any hit is near 12%.
Arbovirus inh – arbovirus infection inhibition. arbovirus infection cell-based antiviral screen. 0.37% of 200,000 active. inhibition, % at 10 µM; in the data active means inhibition above about 30%
CHOP inhibitor – CHOP inhibition in unfolded protein response; CHO-K1 CHOP-promoter luciferase, tunicamycin-induced, 15-18 h; inhibition, % at 10 µM; 3.8% of 220,000 active; AID 2732;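 active means compounds that reduced the stress-induced luciferase reporter signal by more than about 70% of percent inhibition, limit read from the data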;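 further: 0% = tunicamycin plus vehicle and 100% = wells without tunicamycin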
WT yeast gro inh – growth inhibition of WT yeast, mitochondrial fusion screen; inhibition, % at 10 µM; mitochondrial fusion phenotypic screen, WT strain; 2.1% of 190,000 active; in the data active means inhibition above about 58%; tested in S. cerevisiae
Lmaj promast – reduces viability of Leishmania major promastigotes. inhibition, % at 10 µM. resazurin fluorescence viability. 9% of 200,000 active. AID 1063; in the data active means inhibition above about 50%;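 further: promastigotes grown with compound for 44 hours at 28 °C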
The depositor's hits bear a star; x = no result given.

SMILES	Arbovirus inh	CHOP inhibitor	WT yeast gro inh	Lmaj promast
Cc1ccc2nc(C(Cl)(Cl)Cl)nc(N/N=C/c3ccncc3)c2c1	1	72*	8	0
COc1ccccc1OCCNc1cc(N2CCCCC2)ccc1[N+](=O)[O-]	11	35	11	7
CCOC(=O)C1=C(CSc2nc3ccccc3s2)NC(=O)NC1c1ccc(OC)cc1 (stereo not drawn)	-2	84*	32	62*
COc1ccccc1OCC(O)Cn1c(=N)n(Cc2ccccc2)c2ccccc21 (stereo not drawn)	-16	30	2	101*
COc1ccc(-n2nc([N+](=O)[O-])c(=NCc3cccnc3)n2O)cc1	-4	6	-1	82*
CCCCCC(=O)NC(=S)Nc1cccc(-c2nc3ncccc3o2)c1	x	21	x	x
O=C(Nc1nccs1)c1cc2c(s1)-c1ccccc1OC2	-8	61	24	19
CC/C(=N\NC(=O)CSc1ncccn1)c1ccc2c(c1)OCCO2	2	3	-20	-9
Cc1ccc(S(=O)(=O)n2cc(-c3ccccc3)c(N)n2)cc1	-17	49	7	9
Cc1ccc(N/N=C(\C#N)C(=N)N2CCCCC2)cc1	x	-17	x	x
Cc1ccc(NC(=O)CC2=NC(=O)C(CC(=O)Nc3ccccc3F)S2)cc1 (stereo not drawn)	-6	0	-1	6
COc1cc(/C=C2\CCOC2=O)cc(OC)c1OC	x	-7	x	x
O=C(NCCCn1ccnc1)C(=O)NCC(c1cccnc1)N1CCN(c2ccc(F)cc2)CC1 (stereo not drawn)	4	1	-5	-1
Cc1cccc(NC(=O)C2Cc3ccccc3CN2C(=O)OCc2ccccc2)c1C (stereo not drawn)	8	24	25	98*
Cc1ccc(S(=O)(=O)N(C(=O)c2ccncc2)c2ccc(OC(=O)c3ccncc3)cc2)c(C)c1	-3	28	-7	76*
O=C(NC(=S)Nc1ccc(N2CCCCC2)cc1)c1ccc2c(c1)OCCO2	4	44	2	64*
O=C(COc1ncnc2ccccc12)NCCCN1CCCC1=O	-1	16	11	-5
COc1ccc(S(=O)(=O)n2nc(OC(=O)c3cccs3)cc2NC(=O)c2cccs2)cc1	0	8	9	-4
O=C(c1ccc2ccccc2n1)N1CCN(c2ccccc2O)CC1	0	6	-3	-10
COc1ccc(NS(=O)(=O)c2cccc(NC(=O)c3ccc(Cl)nc3)c2)cc1	-10	46	-7	61*
Cc1ccc(NC(=O)c2cc(C)n(-c3cccc(C)c3)c2C)cc1	-3	17	62*	1
CCOCCn1c(CN2CCc3ccccc3C2)nc2c1c(=O)n(C)c(=O)n2C	x	-7	x	x
COc1ccccc1-c1c(C)nn2c(N3CCCCCC3)cc(C)nc12	6	90*	61*	79*
COc1cccc(N(C(=O)Cn2nnc(-c3ccc(F)cc3)n2)C(C(=O)NCC2CCCO2)c2ccc(Cl)cc2)c1 (stereo not drawn)	-12	46	4	2
Cc1ccc(C)c(NC(=O)CN(C)C(=O)[C@@H](NC(N)=O)C(C)C)c1	4	7	-17	-2
SMILES	Arbovirus inh	CHOP inhibitor	WT yeast gro inh	Lmaj promast
Cc1cccc(NC(=S)N2CCN(Cc3ccc4c(c3)OCO4)CC2)c1C	-8	37	12	90*
O=C(COc1ccc([N+](=O)[O-])cc1Cl)NCCc1ccccc1	-4	27	9	46
NNC(=O)c1cc2c(N3CCC(Cc4ccccc4)CC3)ncnc2s1	-17	51	58*	-9
COc1ccccc1OCCOCCOc1ccc(C)cc1[N+](=O)[O-]	0	1	5	55*
COC(=O)c1ccc(NC(=O)CSc2nnc(C(C)NC(=O)c3ccccc3Cl)n2C)cc1 (stereo not drawn)	4	-4	-5	-4
Cc1cc(C(=O)COC(=O)C2COc3ccccc3O2)c(C)n1CC1CCCO1 (stereo not drawn)	0	77*	-7	-8
COc1ccc(C(CC(=O)c2ccccc2)CC(=O)c2ccccc2)cc1	x	4	x	x
O=C(NC1CCCCC1)C(c1cccnc1)N(C(=O)c1ccc(Cl)nc1)C1CCCCC1 (stereo not drawn)	14	15	-11	56*
CCCOC(=O)c1ccc(OCC(O)CN2CCN(C(=O)c3ccccc3)CC2)cc1 (stereo not drawn)	0	18	0	-4
CC(C)c1ccccc1-n1c(-c2cccnc2)n[nH]c1=S	-1	-1	3	-3
COc1ccc(C2CC(C)(c3ccc(OC)cc3OC)Nc3ccccc3N2)c(OC)c1 (stereo not drawn)	2	80*	72*	62*
O=C1CC(c2cc(Br)ccc2F)c2cc3c(cc2N1)CCC3 (stereo not drawn)	-22	-3	-2	1
CC(C)N1CCc2c(sc(NC(=S)NC(=O)c3ccccc3)c2C#N)C1	-9	5	0	2
O=C(CSc1nc2ccccc2o1)N1c2ccccc2Sc2ccccc21	-3	36	2	82*
Oc1ccc(/C=N/Nc2ccccc2)cc1	-24	6	21	-1
COc1ccc(C2CC(c3ccccc3Cl)Nc3ncnn32)cc1OC (stereo not drawn)	3	13	-1	76*
COc1ccc([N+](=O)[O-])cc1NC(=O)c1ccc(Br)s1	-3	60	0	-4
COc1ccc(C=O)cc1COc1ccc(F)cc1F	-1	43	17	5
O=C(Oc1ccc(/C=N/Nc2nc(N3CCCCC3)nc(N3CCCCC3)n2)cc1)c1ccco1	-18	8	-13	48
COc1ccc(/C=N/NC(=O)CCCOc2ccc(Cl)cc2Cl)cc1	1	85*	47	46
CC(Cc1cccs1)NC(=S)Nc1ccc(Cl)cc1 (stereo not drawn)	-25	24	67*	11
O=C(CSc1ncn(-c2ccccc2)n1)Nc1nc2ccccc2s1	40*	20	49	39
CCOC(=O)N1CCC(Nc2c(Nc3cccc(CC)c3)c(=O)c2=O)CC1	36*	12	14	1
COc1ccc(NS(=O)(=O)c2cccc(NC(=O)CCC(=O)c3ccc(Cl)cc3)c2)cc1	-5	51	-17	80*
O=C(CSc1nc2[nH]ncc2c(=O)[nH]1)NCCc1ccccc1	4	-9	9	-6
SMILES	Arbovirus inh	CHOP inhibitor	WT yeast gro inh	Lmaj promast
CCCCCC(=O)N/N=C/c1ccco1	7	13	-4	78*
CCn1c2c(c(=N)c3c1CCC3)CCC2	6	10	2	32
CCN1CCCC1CN(Cc1cc2c(C)cc(C)cc2[nH]c1=O)C(=O)NC1CCCCC1 (stereo not drawn)	-22	19	11	59*
COc1ccc(OC)c(C(=O)c2ccc(C(=O)Nc3cccc4ccccc34)cc2)c1	-5	13	13	55*
CCCCC(=O)Nc1ccc(C(=O)NNC(=O)CCCOc2ccc(Cl)cc2Cl)cc1	0	-7	-6	-6
CCOC(=O)C1(Cc2cccc(OC)c2)CCN(Cc2ccc(OC)c(OC)c2)CC1	7	33	32	91*
COc1ccc(NC(=O)CSc2nc3ccccc3c(=O)n2CCCN2CCCCC2)c(OC)c1	-31	6	0	100*
O=C1CCC/C(=N/NC(=O)C2CCN(S(=O)(=O)c3cccs3)CC2)C1	1	-12	0	-4
C=CCSc1nc2ccccc2n1C(=O)/C=C/c1ccc(OC)c(OC)c1	-5	109*	x	71*
Brc1ccc(OCCCN2CCOCC2)cc1	8	29	8	95*
COc1cccc(-c2cc(C(=O)Nn3cnnc3)c3ccccc3n2)c1	38*	41	2	-2
O=C(c1ccc(CNS(=O)(=O)c2ccccc2)cc1)N1CCN(Cc2ccccc2)CC1	-3	46	15	72*
COc1cccc2c1nc(C)c1cc(C)oc12	1	-15	10	4
